The list is not random: actives were taken first. Their share in the collection is about 11%.
AMA1-RON2 inh: AMA1-RON2 (P. falciparum) interaction inhibition | AlphaScreen AMA1-biotinylated RON2 peptide binding | 360,000 tested, 0.2% active | AID 720542 | Potency, µM (doses to about 58.2 µM), for the others: at the highest dose activity change, negative = inhibition, hits mostly inhibitors;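 also: 0% = vehicle wells and -100% = peptide control; nearly all actives have a fitted effect of over 45% in size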
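AMA1 (3D7) with his tag at 25 nM final met compounds first, then biotinylated RON2 peptide at 25 nM; detection used donor plus acceptor beads, 10 µg/mL apiece, read by AlphaScreen after 30 min at room temperature.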
Pf growth 96h: P. falciparum growth inhibition at 96 hours | Potency, µM (titrated, usually from 28.7 µM), without a hit: at the highest dose activity change, negative = inhibition, most hits filed as inhibitors | AID 504834 | P. falciparum luciferase reporter growth, 96 h | 320,000 tested, 6.9% active
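P. falciparum expressing integrated firefly luciferase grown in erythrocytes (2% hematocrit, 0.05% parasitemia final) with compounds for 96 hours at 37 C, 5% CO2. Growth inhibition read as loss of luminescence after adding luciferase detection reagent.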
HCV inhibitor: inhibitors of hepatitis C virus infection; Huh7.5.1 HCVcc-Cre infection, luciferase reporter, 44 h; Potency, µM (titrated, usually from 41.8 µM), for inactives: top-dose activity change, negative = inhibition, actives largely listed as inhibitors; 340,000 tested, 3.4% active; AID 651820
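Whole-lifecycle infectious HCVcc-Cre system; cells 1,000/well, compound then virus (~0.5 moi) added 4 h after plating, 44 h culture. Luciferase read 15 sec following 15 min substrate incubation, room temp.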
Pf growth 48h: P. falciparum growth inhibition at 48 hours (one generation); P. falciparum luciferase growth in erythrocytes, 48 h; Potency, µM (titrated, usually from 28.7 µM), without a hit: top-dose activity change, negative = inhibition, actives largely listed as inhibitors; 310,000 tested, 5.9% active; AID 504832
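Here the parasites carry a stable luciferase gene and grow inside erythrocytes in Albumax-based RPMI medium with compound for one erythrocytic cycle. Activity is scored as loss of luminescent signal.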
The depositor's hits bear a star; u = inconclusive; x = no result shown; [ ] = remark or other dose. Calls follow the shape of the dose curve; as a rule, active = well fitted curve in the direction sought with a large enough effect; inconclusive = small, poorly fitted or top-dose-only effect, or another doubt; inactive = no such curve, though single readings can be large; an effect the other way counts as inactive or inconclusive. Unless noted, % is scaled to controls: 0 for no effect and ±100 for the full control effect; potency is read from the fitted curve at half-maximal effect.

SMILES | AMA1-RON2 inh | Pf growth 96h | HCV inhibitor | Pf growth 48h
C=CCn1c(SCc2cc(C(C)=O)ccc2OCC)nc2ccccc2c1=O | 0% | 5.9µM* | u | u
CCOC(=O)/C=C1\SCC(=O)N1CC(=O)NC(C)c1ccc(F)cc1 (stereo unspecified) | 8% | u | 32% | -4%
CCOC(=O)C1=C(CSc2nc3c(cc2C#N)CN(C)CC3)OC(N)=C(C#N)C1c1ccc(Cl)cc1 (stereo unspecified) | u | u | 13µM* | u
C=C(C)CN(CC)C(=O)CSc1ccc(S(=O)(=O)N2CCN(C)CC2)cn1 | -15% | u | 1% | 10µM*
COc1ccccc1C(=O)C1CCCN(C(=O)c2ccco2)C1 (stereo unspecified) | 4% | u | 1% | 19%
Cc1cccc(CSc2nc3ccncc3n2CC(=O)Nc2cc(C)cc(C)c2)c1 | -5% | 8.3µM* | -13% | 26%
O=C(NCCOc1ccccc1Cl)c1cccc2c1C(=O)c1ccc(Cl)cc1S2(=O)=O | -5% | 38% | 9% | 0%
CC(NC(=O)c1cccs1)C(c1cccs1)N1CCN(c2ccccc2)CC1 (stereo unspecified) | 0% | -6% | u | 9.3µM*
CNC(=S)N(C1=NCC(c2ccc([N+](=O)[O-])cc2)S1)c1ccccc1 (stereo unspecified) | -28% | 13µM* | -1% | -33%
O=C(c1cc2c(s1)CCCC2)N1CCN(CCO)CC1 | 0% | x | 16% | x
COc1ccccc1C1CC(c2ccc(NS(C)(=O)=O)cc2)=NN1C(=O)c1ccccc1 (stereo unspecified) | -1% | u | 15% | 2.1µM*
COc1ccc2oc(=O)c(/C(N)=N/NC(=O)c3ccncc3)cc2c1 | 59% | 16% | 8% | 16%
CN1CC(=O)N2C(c3ccc(Cl)cc3)c3[nH]c4ccccc4c3C[C@H]2C1=O (stereo partly specified) | -10% | 13µM* | -6% | 8.3µM*
O=C(Nc1cc(C(F)(F)F)ccc1N1CCCC1)C1CC(=O)N(Cc2ccccc2)C1 (stereo unspecified) | -9% | x | x | x
COc1ccc(C(=O)N/C(=C/c2cccs2)c2nc3ccccc3[nH]2)cc1OC | -1% | 4.7µM* | 0% | -19%
Cc1cccc(C(=O)OCC(=O)NN2C(=O)NC3(CCC(C)CC3)C2=O)c1O (stereo unspecified) | 19% | 14% | -2%[8.37 µM] | 15%
Fc1ccccc1-c1nnc2ccc3ccccc3n12 | -9% | u | -8% | 8%
COc1ccccc1OC(C)C(=O)N(Cc1ccco1)C1CCS(=O)(=O)C1 (stereo unspecified) | -2% | u | 13% | 33%
COC(=O)[C@@]1(Cc2ccc(F)cc2)[C@H]2c3cc(C(=O)N4CCCC4)n(CCc4ccc(OC)c(Br)c4)c3C[C@H]2CN1C(=O)c1ccccc1 | -1% | x | x | x
OCCN1CCN(Cc2cc(Cl)c3cccnc3c2O)CC1 | -95% | u | u | x
O=C(NCc1cccnc1)/C(=C/c1ccc(-c2cccc(C(F)(F)F)c2)o1)NC(=O)c1ccccc1 | -27% | 135% | 2% | -16%
CC1C/C(=N/Nc2ccc([N+](=O)[O-])cc2[N+](=O)[O-])CC(C)(C)C1 (stereo unspecified) | u | u | -6% | 10µM*
CN1CC=C2C(C#N)=C(N)C(C#N)(C#N)C(CCc3ccccc3)C2C1 (stereo unspecified) | 7% | 7.4µM* | -3% | -24%
O=C(OCC(=O)N1CCCC1)c1ccc(NS(=O)(=O)c2cccs2)cc1O | 13% | -18% | 20% | 6%
CCC(C(=O)Nc1ccc(S(=O)(=O)Nc2ncccn2)cc1)c1ccccc1 (stereo unspecified) | 4% | u | 8% | u
SMILES | AMA1-RON2 inh | Pf growth 96h | HCV inhibitor | Pf growth 48h
CCOc1ccc(CNC(=O)c2ccc(Sc3ccc(C)cc3)c(NC(C)=O)c2)cc1OC | -2% | 12µM* | u | 14%
Cc1ccc(C)c(S(=O)(=O)N2CCCC2CNC(=O)C(=O)NCc2ccco2)c1 (stereo unspecified) | -2% | 0% | 0% | u
COc1ccc(CC(=O)NCc2cccc(Cl)c2)cc1S(=O)(=O)N1CCOCC1 | 12% | x | x | x
COc1ccccc1C(=O)NC(=S)Nc1ccccc1N1CCCC1 | x | 3.7µM* | x | 24%
COc1ccc(-n2cnc(=S)[nH]c2=S)cc1 | 41% | x | 11% | x
O=C(CCCCCNc1nc(=S)[nH]c2ccccc12)NCCc1c[nH]c2ccccc12 | 45% | 31% | 20µM* | u
Cc1nn(C)c(C)c1CN(C)S(=O)(=O)c1ccc2ccccc2c1 | 0% | u | u | 13µM*
Cc1cc(C(=O)CSc2n[nH]c(N)n2)c(C)n1-c1ccc2c(c1)OCO2 | -13% | 12µM* | u | -25%
CNS(=O)(=O)c1ccc(NC(=O)Nc2cccc(F)c2)cc1 | 6% | 1% | -1% | 7%
COc1cccc(-c2cc(CC3(O)CCN(CCCc4ccccc4)CC3)on2)c1 | -3% | u | 4% | 12µM*
C=CCOc1ccc(CN(C)CC(O)COc2cccc3ccccc23)cc1 (stereo unspecified) | -21% | u | 32µM* | 10µM*
COc1ccc(-n2c(C)cc(C(=O)CSc3nnc(-c4ccoc4C)n3C)c2C)cc1 | 0% | x | u | 9.3µM*
Cc1cc(C(=O)Nc2c(C)n(C)n(-c3ccccc3)c2=O)on1 | 10% | 4.7µM* | 12% | x
CCc1ccc(NC(=O)[C@H](NC(=O)[C@@H]2Cc3ccccc3CN2)c2ccccc2)cc1 | 46% | u | 4% | -19%
CCOc1ccc(NC(C)c2cc(Cl)ccc2O)cc1 (stereo unspecified) | -8% | 0% | 2% | -2%
CCN(CC)S(=O)(=O)c1ccc(N2CCOCC2)c(NC(=S)NC(=O)c2ccco2)c1 | 34% | 1.5µM* | u | 2.6µM*
CCOc1ccc(NC(=O)C2CCCN(S(=O)(=O)c3ccc4c(c3)CCCN4C(C)=O)C2)cc1 (stereo unspecified) | 0% | u | u | 12µM*
COc1ccccc1N1CCN(Cc2cc(=O)oc3cc(C)ccc23)CC1 | 9% | x | x | x
Cc1ccccc1CCNC(=O)c1ccc(Cl)c(S(=O)(=O)N2CC(C)OC(C)C2)c1 (stereo unspecified) | -3%[11.6 µM] | 13µM* | 7.9µM* | 13µM*
COc1ccc(C(C(=O)NC(C)(C)C)N(Cc2cccs2)C(=O)CCC(=O)Nc2cc(C)on2)cc1 (stereo unspecified) | 20% | u | u | u
Cc1cnc(C(=O)Nc2ccccc2-c2ccc(C)o2)cn1 | -14% | u | 7.9µM* | -86%
CCC1OC(=O)C[C@H](O)C(C)[C@@H](O[C@@H]2OC(C)C(O)C(N(C)C)C2O)C(CCN2CC(C)CC(C)C2)CC(C)C(=O)/C=C/C(C)=C\[C@@H]1COC1OC(C)C(O)C(OC)C1OC (stereo partly specified) | x | 3.8µM* | x | u
COc1ccc(-n2c(O)c(/C=N/NS(=O)(=O)c3ccc(C)cc3)c3ccccc3c2=O)cc1OC | -11% | u | 17% | u
Cc1ccc2c(c1)N(CC(=O)N1CCCC1)C(=O)C(C)O2 (stereo unspecified) | 16% | u | 12% | u
CC1CCCC(NC(=O)COC(=O)[C@@H](NC(=O)c2ccco2)C(C)C)C1C (stereo partly specified) | -8% | -14% | 2% | -26%
CCOc1ccc(OCc2ccc(C(=O)NN=Cc3ccc[nH]3)cc2)cc1 | 52% | x | 0.56µM* | x
CC(=O)Nc1ccc(OC(=O)c2ccc(Br)c([N+](=O)[O-])c2)cc1 | -24% | 22% | 3% | 1%
Cc1cc(C)n(-c2ccc(C(=O)Nc3ccc(C)c(S(=O)(=O)N(C)C)c3)cc2)n1 | 13% | 12µM* | 10µM* | u

Assay outcomes (PubChem)
